Results reported in the supplement of paper PMC10849652.
About 7,900 targets were measured; listed, in parts, are those with a hit and a random draw of the rest. About 0.6% of all pairs of compound and target were hits.

What was measured:
Experiment in all cases: log2 fold change, soluble protein after heating vs DMSO (PISA); higher = thermal stabilisation; K562 cells, 10 uM, 30 min; active = over 0.2 and 3.5 SD of the protein, either way, in both replicates (recomputed)
[1] = compound: CC1=C(C=C(C=C1)NC(=O)C2=CC(=CC=C2)C(C)(C)C#N)NC3=CC4=C(C=C3)N=CN(C4=O)C
Outline: (§1)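 Soluble protein was quantified by TMTpro 16plex LC-MS/MS after channel sums were equalised. It was obtained as the supernatant after 21,000xg for 90 min from pooled aliquots of K562 cells (2×10^6 cells/mL, 10 μM compound, 30 min) heated for 3 min across 48°C-58°C and extracted in PBS with 0.5% NP-40 at 4°C. Thermal stability values are relative to control samples and come from duplicates. They are given as log2 fold changes.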

[2] = compound: CC1=C(C=C(C=C1)NC(=O)C2=CC(=CC=C2)N(C)C)NC(=O)C3=CC=C(C=C3)O
Outline: as §1

[3] = compound: CC1=CC=C(C=C1)SC2=C3C=C(SC3=CN=C2)C(=O)N
Outline: as §1

[4] = compound: CC1=NC(=CC=C1)C2=C(N=C(N2)C(C)(C)C)C3=CC4=NC=CN=C4C=C3
Outline: as §1

Nexturastat A = compound: CCCCN(Cc1ccc(C(=O)NO)cc1)C(=O)Nc1ccccc1 [Nexturastat A]
Outline: as §1

vemurafenib = compound: CCCS(=O)(=O)Nc1ccc(F)c(C(=O)c2c[nH]c3ncc(-c4ccc(Cl)cc4)cc23)c1F [vemurafenib]
Outline: as §1

[5] = compound: CCCS(=O)(=O)Nc1ccc(F)c(C(=O)c2c[nH]c3ncc(Cl)cc23)c1F
Outline: as §1

[6] = compound: CCCc1cc(C)[nH]c(=O)c1CNC(=O)c1cc(-c2ccnc(N3CCN(C)CC3)c2)cc2c1cnn2C(C)C
Outline: as §1

givinostat = compound: CCN(CC)Cc1ccc2cc(COC(=O)Nc3ccc(C(=O)NO)cc3)ccc2c1 [givinostat]
Outline: as §1

barasertib = compound: CCN(CCCOc1ccc2c(Nc3cc(CC(=O)Nc4cccc(F)c4)[nH]n3)ncnc2c1)CCOP(=O)(O)O [barasertib]
Outline: as §1

[7] = compound: CC[C@@H]1C(=O)N(C)c2cnc(Nc3ccc(C(=O)NC4CCN(C)CC4)cc3OC)nc2N1C1CCCC1
Outline: as §1

volasertib = compound: CC[C@@H]1C(=O)N(C)c2cnc(Nc3ccc(C(=O)N[C@H]4CC[C@H](N5CCN(CC6CC6)CC5)CC4)cc3OC)nc2N1C(C)C [volasertib]
Outline: as §1

[8] = compound: CC[C@H](C)N1C=C(C2=C(C=C(C=C21)C3=CN=C(C=C3)N4CCNCC4)C(=O)NCC5=C(C=C(NC5=O)C)C)C
Outline: as §1

epoxomicin = compound: CC[C@H](C)[C@@H](C(=O)N[C@@H]([C@@H](C)O)C(=O)N[C@@H](CC(C)C)C(=O)[C@]1(CO1)C)NC(=O)[C@H]([C@@H](C)CC)N(C)C(=O)C [epoxomicin]
Outline: as §1

[9] = compound: CCn1c(C(=O)N(C2CC2)C2CC2)cc2c3c(ncn3C)c(Nc3cc(C)n(C)n3)nc21
Outline: as §1

[10] = compound: CCn1cc(-c2ccnc3[nH]c(-c4cccc(CN(C)C)c4)cc23)c(-c2ccc(NC(=O)N(C)C)cc2)n1
Outline: as §1

[11] = compound: CN(C)CC(=O)Nc1ccc2[nH]c(=O)c3ccccc3c2c1
Outline: as §1

rosiglitazone = compound: CN(CCOC1=CC=C(C=C1)C[C@H]2C(=O)NC(=O)S2)C3=CC=CC=N3 (racemic) [rosiglitazone]
Outline: as §1

[12] = compound: CN1C2=C(C3=C1C(=O)N(N=C3)CC4=CC(=CC=C4)N)SC(=C2)S(=O)C
Outline: as §1

[13] = compound: CN1CCC(CNc2ccc3ncc(-c4cccc(OC(F)(F)F)c4)n3n2)CC1
Outline: as §1

Measured: log2 fold change

TRIP10 (UniProt Q15642)
UniProt Q15642, sequence (Q15642 whole entry, looked up): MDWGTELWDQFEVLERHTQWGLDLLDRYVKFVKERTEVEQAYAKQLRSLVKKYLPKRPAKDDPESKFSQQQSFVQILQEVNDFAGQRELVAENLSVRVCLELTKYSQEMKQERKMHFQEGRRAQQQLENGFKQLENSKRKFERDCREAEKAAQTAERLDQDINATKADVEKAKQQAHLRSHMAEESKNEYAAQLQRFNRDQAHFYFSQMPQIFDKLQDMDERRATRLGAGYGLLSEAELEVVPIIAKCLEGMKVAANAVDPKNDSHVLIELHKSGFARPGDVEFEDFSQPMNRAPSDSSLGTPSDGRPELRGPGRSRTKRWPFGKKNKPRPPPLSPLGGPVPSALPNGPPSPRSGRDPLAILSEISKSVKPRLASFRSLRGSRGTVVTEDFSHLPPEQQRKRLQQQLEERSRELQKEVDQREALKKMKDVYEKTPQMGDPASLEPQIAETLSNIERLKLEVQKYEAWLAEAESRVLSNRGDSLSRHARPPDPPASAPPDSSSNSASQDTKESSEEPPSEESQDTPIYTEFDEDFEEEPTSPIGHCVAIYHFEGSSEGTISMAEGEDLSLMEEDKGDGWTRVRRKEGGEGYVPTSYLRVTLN
inactive: [1] 0.003 | [2] -0.026 | [3] -0.009 | [4] -0.045 | Nexturastat A 0.139 | vemurafenib 0.08 | [5] 0.026 | [6] -0.012 | givinostat -0.058 | barasertib 0.015 | [7] -0.024 | volasertib -0.11 | [8] 0.047 | epoxomicin 0.034 | [9] -0.051 | [10] -0.051 | [11] 0.04 | rosiglitazone 0 | [12] -0.036 | [13] -0.056

XPO1 (UniProt O14980)
UniProt O14980, sequence (O14980 whole entry, looked up): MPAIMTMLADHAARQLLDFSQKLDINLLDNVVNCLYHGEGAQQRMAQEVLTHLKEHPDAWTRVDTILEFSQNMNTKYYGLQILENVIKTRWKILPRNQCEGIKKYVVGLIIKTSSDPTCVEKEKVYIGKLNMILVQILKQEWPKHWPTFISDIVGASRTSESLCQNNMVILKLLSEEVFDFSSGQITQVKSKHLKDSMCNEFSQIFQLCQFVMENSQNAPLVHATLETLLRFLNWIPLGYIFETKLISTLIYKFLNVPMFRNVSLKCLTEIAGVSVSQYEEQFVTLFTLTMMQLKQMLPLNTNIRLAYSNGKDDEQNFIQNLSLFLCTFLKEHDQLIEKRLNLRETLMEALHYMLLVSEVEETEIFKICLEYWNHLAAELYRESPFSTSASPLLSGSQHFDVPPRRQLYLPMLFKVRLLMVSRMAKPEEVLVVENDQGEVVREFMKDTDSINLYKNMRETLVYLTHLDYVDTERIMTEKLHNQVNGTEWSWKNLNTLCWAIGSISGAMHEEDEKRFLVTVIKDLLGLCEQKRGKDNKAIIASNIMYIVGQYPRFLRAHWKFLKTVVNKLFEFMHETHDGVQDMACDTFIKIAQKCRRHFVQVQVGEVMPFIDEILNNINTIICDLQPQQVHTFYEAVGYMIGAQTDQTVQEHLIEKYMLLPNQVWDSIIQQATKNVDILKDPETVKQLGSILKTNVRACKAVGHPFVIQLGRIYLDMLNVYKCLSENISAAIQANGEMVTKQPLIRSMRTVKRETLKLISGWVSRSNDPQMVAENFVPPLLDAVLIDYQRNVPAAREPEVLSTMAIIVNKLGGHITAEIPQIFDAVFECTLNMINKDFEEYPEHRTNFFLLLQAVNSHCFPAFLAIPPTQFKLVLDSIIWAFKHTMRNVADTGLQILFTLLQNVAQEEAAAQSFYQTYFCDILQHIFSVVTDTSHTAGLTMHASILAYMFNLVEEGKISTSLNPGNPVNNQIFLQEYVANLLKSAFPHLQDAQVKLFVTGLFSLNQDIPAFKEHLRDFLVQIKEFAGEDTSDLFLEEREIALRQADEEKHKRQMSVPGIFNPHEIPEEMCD
active: volasertib -0.546 | [13] -0.343
inactive: [1] 0.072 | [2] -0.063 | [3] 0.025 | [4] 0.081 | Nexturastat A -0.061 | vemurafenib 0.086 | [5] 0.101 | [6] -0.011 | givinostat 0.024 | barasertib 0.039 | [7] -0.175 | [8] 0.085 | epoxomicin 0.023 | [9] -0.049 | [10] -0.13 | [11] 0.058 | rosiglitazone 0.077 | [12] -0.033

WDR18 (UniProt Q9BV38)
UniProt Q9BV38, sequence (Q9BV38 whole entry, looked up): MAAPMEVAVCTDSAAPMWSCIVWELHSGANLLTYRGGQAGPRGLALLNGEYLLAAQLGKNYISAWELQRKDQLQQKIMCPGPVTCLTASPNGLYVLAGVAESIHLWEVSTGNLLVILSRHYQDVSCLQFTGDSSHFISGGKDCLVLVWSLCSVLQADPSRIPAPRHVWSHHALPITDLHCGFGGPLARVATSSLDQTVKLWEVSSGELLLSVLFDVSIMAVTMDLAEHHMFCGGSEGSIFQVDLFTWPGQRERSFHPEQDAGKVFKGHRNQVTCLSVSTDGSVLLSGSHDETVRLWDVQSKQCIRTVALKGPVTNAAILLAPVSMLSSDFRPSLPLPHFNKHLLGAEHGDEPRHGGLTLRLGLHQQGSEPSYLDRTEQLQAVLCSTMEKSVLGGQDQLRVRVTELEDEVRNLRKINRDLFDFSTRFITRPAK
inactive: [1] -0.042 | [2] 0.08 | [3] 0.016 | [4] 0.014 | Nexturastat A -0.035 | vemurafenib 0.04 | [5] -0.003 | [6] 0.004 | givinostat -0.025 | barasertib 0.013 | [7] 0.034 | volasertib -0.1 | [8] 0.022 | epoxomicin 0.016 | [9] 0.039 | [10] -0.026 | [11] -0.017 | rosiglitazone 0.007 | [12] 0.018 | [13] -0.002

VPS41 (UniProt P49754)
UniProt P49754, sequence (P49754 whole entry, looked up): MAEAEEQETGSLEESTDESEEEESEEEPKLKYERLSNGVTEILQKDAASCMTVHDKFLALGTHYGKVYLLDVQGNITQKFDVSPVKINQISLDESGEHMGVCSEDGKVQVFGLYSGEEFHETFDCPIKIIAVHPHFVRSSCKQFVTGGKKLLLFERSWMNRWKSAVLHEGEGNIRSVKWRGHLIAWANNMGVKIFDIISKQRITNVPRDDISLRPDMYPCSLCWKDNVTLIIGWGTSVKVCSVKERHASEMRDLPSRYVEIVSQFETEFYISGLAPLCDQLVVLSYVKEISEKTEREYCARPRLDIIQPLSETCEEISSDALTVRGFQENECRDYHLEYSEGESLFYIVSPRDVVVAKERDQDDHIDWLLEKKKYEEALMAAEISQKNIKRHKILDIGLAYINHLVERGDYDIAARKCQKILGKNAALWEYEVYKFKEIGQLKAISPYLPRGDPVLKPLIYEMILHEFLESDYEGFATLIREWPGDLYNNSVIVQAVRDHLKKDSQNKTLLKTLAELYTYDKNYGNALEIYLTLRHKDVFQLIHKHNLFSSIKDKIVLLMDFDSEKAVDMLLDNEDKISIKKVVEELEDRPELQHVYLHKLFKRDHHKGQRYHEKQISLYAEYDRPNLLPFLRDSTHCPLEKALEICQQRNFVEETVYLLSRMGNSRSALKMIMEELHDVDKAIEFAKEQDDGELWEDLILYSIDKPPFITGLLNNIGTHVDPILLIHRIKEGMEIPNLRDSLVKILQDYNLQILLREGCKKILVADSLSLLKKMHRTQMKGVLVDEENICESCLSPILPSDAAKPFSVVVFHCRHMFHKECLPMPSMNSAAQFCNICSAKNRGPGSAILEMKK
inactive: [1] 0.015 | [2] 0.003 | [3] 0.004 | [4] -0.028 | Nexturastat A 0.108 | vemurafenib -0.051 | [5] 0.025 | [6] -0.03 | givinostat -0.013 | barasertib -0.02 | [7] -0.214 | volasertib -0.309 | [8] 0.02 | epoxomicin -0.038 | [9] -0.005 | [10] -0.106 | [11] -0.004 | rosiglitazone 0.066 | [12] 0.054
active: [13] -0.25

WARS2 (UniProt Q9UGM6)
UniProt Q9UGM6, sequence (Q9UGM6 whole entry, looked up): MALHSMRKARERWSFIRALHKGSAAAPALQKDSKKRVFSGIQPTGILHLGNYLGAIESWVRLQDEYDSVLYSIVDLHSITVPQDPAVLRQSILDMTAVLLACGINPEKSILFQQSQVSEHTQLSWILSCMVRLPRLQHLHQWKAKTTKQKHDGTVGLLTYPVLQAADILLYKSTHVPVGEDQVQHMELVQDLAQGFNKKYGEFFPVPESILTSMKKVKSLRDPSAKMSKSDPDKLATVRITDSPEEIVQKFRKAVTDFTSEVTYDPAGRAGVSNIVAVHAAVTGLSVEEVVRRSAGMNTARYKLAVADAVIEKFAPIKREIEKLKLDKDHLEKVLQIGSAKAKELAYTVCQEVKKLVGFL
active: volasertib -0.323
inactive: [1] -0.03 | [2] 0.032 | [3] 0.018 | [4] 0.074 | Nexturastat A -0.128 | vemurafenib 0.048 | [5] 0.136 | [6] 0.042 | givinostat -0.026 | barasertib 0.012 | [7] -0.07 | [8] 0.099 | epoxomicin 0.016 | [9] 0.043 | [10] -0.03 | [11] 0.043 | rosiglitazone 0.074 | [12] -0.055 | [13] -0.099

USO1 isoform 2 (UniProt O60763)
UniProt O60763, sequence (O60763 whole entry, looked up): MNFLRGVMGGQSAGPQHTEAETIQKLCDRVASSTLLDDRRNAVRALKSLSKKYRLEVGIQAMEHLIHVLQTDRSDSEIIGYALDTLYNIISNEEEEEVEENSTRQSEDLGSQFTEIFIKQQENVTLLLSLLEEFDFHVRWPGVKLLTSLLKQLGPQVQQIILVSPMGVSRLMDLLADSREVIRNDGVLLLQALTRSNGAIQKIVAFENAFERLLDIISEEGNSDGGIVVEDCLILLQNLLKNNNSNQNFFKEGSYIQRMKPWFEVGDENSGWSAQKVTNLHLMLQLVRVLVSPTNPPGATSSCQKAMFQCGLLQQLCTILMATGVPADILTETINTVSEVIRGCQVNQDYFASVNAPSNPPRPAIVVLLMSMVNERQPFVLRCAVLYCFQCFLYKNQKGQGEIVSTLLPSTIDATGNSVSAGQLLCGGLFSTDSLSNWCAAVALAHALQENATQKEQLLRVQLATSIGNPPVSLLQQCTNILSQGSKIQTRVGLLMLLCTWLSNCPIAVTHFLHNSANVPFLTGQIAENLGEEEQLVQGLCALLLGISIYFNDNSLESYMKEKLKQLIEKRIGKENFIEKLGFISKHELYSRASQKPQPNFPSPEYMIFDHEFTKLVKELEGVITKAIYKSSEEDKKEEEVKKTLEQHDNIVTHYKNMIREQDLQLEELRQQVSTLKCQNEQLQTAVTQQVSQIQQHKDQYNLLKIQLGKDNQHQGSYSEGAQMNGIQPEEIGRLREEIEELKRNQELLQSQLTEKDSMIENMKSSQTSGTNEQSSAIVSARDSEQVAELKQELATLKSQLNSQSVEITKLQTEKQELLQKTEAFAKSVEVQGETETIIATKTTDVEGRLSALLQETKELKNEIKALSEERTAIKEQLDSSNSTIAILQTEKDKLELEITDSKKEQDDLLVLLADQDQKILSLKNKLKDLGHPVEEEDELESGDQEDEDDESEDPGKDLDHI
active: volasertib -0.254
inactive: [1] 0.009 | [2] -0.013 | [3] 0.02 | [4] 0.038 | Nexturastat A -0.029 | vemurafenib 0.063 | [5] 0.062 | [6] -0.018 | givinostat 0 | barasertib 0.031 | [7] -0.108 | [8] 0.025 | epoxomicin 0.043 | [9] 0.001 | [10] -0.018 | [11] 0.015 | rosiglitazone 0.044 | [12] -0.059 | [13] -0.111

TNFRSF10A (UniProt O00220)
UniProt O00220, sequence (O00220 whole entry, looked up): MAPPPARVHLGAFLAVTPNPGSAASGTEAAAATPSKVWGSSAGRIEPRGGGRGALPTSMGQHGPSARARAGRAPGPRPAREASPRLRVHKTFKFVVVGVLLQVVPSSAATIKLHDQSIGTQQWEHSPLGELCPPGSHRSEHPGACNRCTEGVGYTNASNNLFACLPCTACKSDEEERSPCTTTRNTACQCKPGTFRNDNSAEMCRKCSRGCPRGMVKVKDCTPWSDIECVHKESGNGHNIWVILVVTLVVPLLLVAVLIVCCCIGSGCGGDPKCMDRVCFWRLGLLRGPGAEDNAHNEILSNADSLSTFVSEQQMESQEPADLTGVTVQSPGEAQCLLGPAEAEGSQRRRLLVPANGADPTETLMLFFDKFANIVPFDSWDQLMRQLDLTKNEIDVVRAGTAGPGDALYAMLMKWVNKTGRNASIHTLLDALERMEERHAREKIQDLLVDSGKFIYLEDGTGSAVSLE
inactive: [1] 0.006 | [2] 0.035 | [3] 0.016 | [4] -0.015 | Nexturastat A 0.089 | vemurafenib -0.073 | [5] -0.044 | [6] 0.004 | givinostat -0.042 | barasertib 0.016 | [7] 0.046 | volasertib 0.001 | [8] -0.02 | epoxomicin -0.047 | [9] -0.037 | [10] -0.104 | [11] -0.123 | rosiglitazone -0.053 | [12] -0.02 | [13] -0.007

VPS33B (UniProt Q9H267)
inactive: [1] -0.05 | [2] -0.037 | [3] -0.015 | [4] -0.02 | Nexturastat A 0.032 | vemurafenib 0.087 | [5] 0.069 | [6] 0.111 | givinostat 0.029 | barasertib 0.088 | [7] -0.129 | volasertib -0.378 | epoxomicin 0.022 | [9] -0.065 | [10] -0.039 | [11] 0.048 | rosiglitazone 0.073 | [12] 0.091 | [13] -0.218
active: [8] 0.284
